PubChem BioAssay AID602405 (Broad Institute, 2012)
Out of some 360,000 compounds screened, about 350 (0.097%) were called active. The full list was thinned out, with actives kept by preference. Values without a mark were called inactive. No stated cut-off is given here; in the data, active means inhibition above about 16% (passing the limit was not always enough); inconclusive means no clear call, values can overlap the other calls; inactive means below that.

system: UDP-N-acetylbacillosamine N-acetyltransferase PglD (Campylobacter jejuni); test: C. jejuni PglD acetyltransferase inhibitors, primary screen, biochemical, DTNB colorimetric, single point (AID 602405); details: purified PglD enzyme, DTNB colorimetric CoA detection; at 12.5 µM; stronger effect = higher value

Row | SMILES | inhibition
1 | C[C@@H]1CN([C@H](C)CO)C(=O)Cc2cc(NS(=O)(=O)c3cccs3)ccc2O[C@H]1CN(C)C(=O)Nc1ccc2c(c1)OCO2 | 2.77%
2 | COc1ccc(NC(=O)Nc2cccc3c2O[C@H](CN(C)C(=O)Nc2cccc4ccccc24)[C@H](C)CN([C@H](C)CO)C3=O)cc1 | 2.27%
3 | C[C@@H]1CCCCO[C@H](CN(C)C(=O)C2CCCCC2)[C@@H](C)CN([C@@H](C)CO)C(=O)c2cc(NC(=O)Nc3ccccc3)ccc2O1 | -3.55%
4 | CN1C(=O)c2cc(NC(=O)c3cccc(F)c3)ccc2OC[C@@H]2O[C@H](CC(=O)N3CCc4ccccc4C3)CC[C@@H]21 | -1.96%
5 | CCC(=O)Nc1ccc2c(c1)C(=O)N(C)C[C@@H](OC)[C@@H](C)CN(Cc1ccccc1F)[C@H](C)CO2 | 2.28%
6 | COc1cccc(CNC(=O)C[C@@H]2C=C[C@@H](NC(=O)C3CCC3)[C@@H](CO)O2)c1 | -2.99%
7 | C[C@H]1CN([C@@H](C)CO)S(=O)(=O)c2ccc(C#Cc3ccccc3F)cc2O[C@@H]1CN(C)C(=O)c1ccc2c(c1)OCO2 | 1.7%
8 | C[C@@H]1CN([C@@H](C)CO)C(=O)c2cccc(NS(=O)(=O)c3ccc(Cl)cc3)c2O[C@@H]1CN(C)C(=O)Nc1ccccc1 | 0.684%
9 | OC[C@H]1[C@@H](c2ccc(/C=C/c3ccccc3)cc2)[C@H]2CN(Cc3cccnc3)CCCCN21 | -0.638%
10 | Cc1csc(SCC(=O)Nc2ccc(C)c(S(=O)(=O)N(C)C)c2)n1 | 3.71%
11 | C=CCOC(=O)C1=C(C)NC(C)=C(C(=O)OCC=C)C1c1cccs1 | -1.12%
12 | CC(C)NC(=O)N1[C@@H]2CN(C(=O)Nc3ccc(F)cc3)c3ccccc3[C@@H]2[C@@H]1CO | 2.48%
13 | CCC(=O)Nc1ccc2c(c1)C(=O)N(C)C[C@@H](OC)[C@H](C)CN(Cc1ccccc1C(=O)O)[C@@H](C)CO2 | 1.3%
14 | C[C@@H]1CN([C@@H](C)CO)S(=O)(=O)c2ccc(C#Cc3cccnc3)cc2O[C@@H]1CN(C)C(=O)CN(C)C | 0.034%
15 | COc1cccc(S(=O)(=O)N[C@@H]2C=C[C@H](CC(=O)NC3CCC3)O[C@H]2CO)c1 | -3.06%
16 | CCC(=O)N1C[C@@H](C)[C@H](OC)CN(C)C(=O)c2ccc(NC(=O)NC(C)C)cc2OC[C@H]1C | -4.33%
17 | CC(C)C(=O)Nc1ccc2c(c1)C(=O)N(C)[C@@H]1CC[C@@H](CC(=O)NCCc3ccccc3)O[C@H]1CO2 | -3.51%
18 | C[C@@H]1CN([C@H](C)CO)S(=O)(=O)c2ccc(C#CCN(C)C)cc2O[C@@H]1CN(C)C(=O)C1CCCCC1 | -0.634%
19 | C[C@@H]1CN([C@@H](C)CO)C(=O)c2cc(N(C)C)ccc2O[C@@H](C)CCCCO[C@H]1CN(C)C(=O)CCCN(C)C | 2.35%
20 | COc1cccc(C(=O)Nc2ccc3c(c2)C(=O)N(C)[C@H]2CC[C@H](CC(=O)N[C@@H](C)c4ccccc4)O[C@H]2CO3)c1 | 0.936%
21 | O=C(NCC[C@@H]1CC[C@@H](NC(=O)Nc2cc(F)ccc2F)[C@H](CO)O1)Nc1ccc(Cl)cc1 | 0.614%

Row | SMILES | inhibition
22 | CSc1ccc(S(=O)(=O)NCc2ccc(Cl)cc2)cc1 | 26.5% (active)
23 | CC(=O)Nc1ccc(NC(=O)CCCNC(=O)c2ccc(Cl)cc2)cc1 | -4.6%
24 | O=C(c1ccccc1)N1C[C@H]2[C@@H](c3ccccc31)[C@H](CO)N2Cc1ccccc1F | -1.39%
25 | Cc1ccc(NC(=O)CNCc2ccccn2)cc1S(=O)(=O)N(C)C | 20.4% (active)
26 | C=CC1=C(C(=O)O)N2C(=O)[C@@H](NC(=O)/C(=N\OCC(=O)O)c3csc(N)n3)[C@H]2SC1 | -2.51%
27 | C[C@H]1CN([C@@H](C)CO)C(=O)c2cc(-c3cccc(F)c3)cnc2O[C@@H]1CN(C)Cc1cncnc1 | 4.73%
28 | C[C@H]1CN([C@@H](C)CO)C(=O)c2cc(NC(=O)Cn3cnnn3)ccc2O[C@H]1CN(C)S(C)(=O)=O | -4.84%
29 | CC(C)(C)c1ccc(CN2C(=O)c3ccccc3S2(=O)=O)cc1 | 41.7% (active)
30 | CCCNC(=O)N1C[C@@H]2[C@H](c3ccccc31)[C@@H](CO)N2C(=O)NC(C)C | 4.12%
31 | C[C@@H]1CN([C@H](C)CO)S(=O)(=O)c2ccc(C#Cc3ccccc3F)cc2O[C@@H]1CN(C)C(=O)c1ccc2c(c1)OCO2 | -1.88%
32 | C[C@H]1CN([C@@H](C)CO)C(=O)c2cccc(NC(=O)C3CCOCC3)c2O[C@H]1CN(C)S(C)(=O)=O | -0.415%
33 | Cc1noc(C)c1NC(=O)Nc1ccc2c(c1)CC(=O)N([C@H](C)CO)C[C@H](C)[C@H](CN(C)C(=O)NC(C)C)O2 | 2.55%
34 | COCC(=O)Nc1ccc2c(c1)C(=O)N(C)[C@H]1CC[C@@H](CC(=O)Nc3cn(C)nc3C)O[C@@H]1CO2 | 2.19%
35 | C[C@@H]1CCCCO[C@@H](CN(C)Cc2ccc(C(=O)O)cc2)[C@H](C)CN([C@H](C)CO)C(=O)c2cc(NC(=O)Nc3ccc(F)cc3)ccc2O1 | 0.576%
36 | CCOC(=O)CSC1=C(C#N)C(c2sccc2C)CC(=O)N1 (configuration not stated) | -0.988%
37 | COc1cccc(CNC(=O)C[C@H]2CC[C@@H](NC(C)=O)[C@@H](CO)O2)c1 | -2.55%
38 | C[C@@H]1CCCCO[C@@H](CN(C)C(=O)Cc2ccccc2)[C@@H](C)CN([C@@H](C)CO)C(=O)c2cc(NC(=O)c3ccccc3)ccc2O1 | -0.412%
39 | CCCNC(=O)N(C)C[C@H]1Oc2ncc(-c3cccc(C#N)c3)cc2C(=O)N([C@@H](C)CO)C[C@H]1C | 0.216%
40 | CC(=O)Nc1ccc(OC(=O)COc2ccc(Br)cc2)cc1 | 83.3% (active)
41 | Cc1noc(C)c1S(=O)(=O)Nc1ccc2c(c1)C(=O)N([C@@H](C)CO)C[C@@H](C)[C@H](CN(C)Cc1ccc(-c3ccccc3)cc1)O2 | -0.726%
42 | C/C=C/c1ccc2c(c1)O[C@H](CN(C)C(C)=O)[C@H](C)CN([C@H](C)CO)S2(=O)=O | -0.698%
